The text below walks through data of PubChem BioAssay AID2013 (Sanford-Burnham Center for Chemical Genomics, 2009).

By inhibition is commonly meant the drop in the measured response relative to a control, in per cent.

Screen size: about 290,000 compounds; about 370 (0.13%) were called active.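 Rule for the calls: active = spots per cell inhibited over 60%, with over 100 cells counted and total cytoplasm intensity under 500,000; inconclusive = wells with under 100 cells, flagged as likely toxic; inactive = the rest.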 What follows is part of a selection rich in actives, with near analogues and random picks from the rest. Results with a measured potency or affinity are listed apart.

G-protein coupled receptor 55 (Homo sapiens), sequence (Q9Y2T6 whole entry, looked up): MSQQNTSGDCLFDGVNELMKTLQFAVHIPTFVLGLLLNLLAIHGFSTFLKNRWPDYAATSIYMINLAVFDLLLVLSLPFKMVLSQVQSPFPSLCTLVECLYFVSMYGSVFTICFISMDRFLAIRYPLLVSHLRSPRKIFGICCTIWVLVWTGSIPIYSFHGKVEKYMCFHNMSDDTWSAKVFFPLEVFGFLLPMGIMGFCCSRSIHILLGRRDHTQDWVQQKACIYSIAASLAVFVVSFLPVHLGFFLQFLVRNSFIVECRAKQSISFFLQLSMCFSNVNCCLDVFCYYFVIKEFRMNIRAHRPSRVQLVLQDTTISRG

This assay addresses G-protein coupled receptor 55 (Homo sapiens) (UniProt Q9Y2T6). Description: GPR55 antagonists blocking LPI-driven arrestin recruitment, primary screen, imaging, U2OS, beta-arrestin-GFP, LPI agonist (AID 2013).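 Note: U2OS cells stably carrying GPR55 and arrestin-GFP stimulated by 5 µM LPI near EC80; imaged beta-arrestin-GFP aggregate spots per cell after agonist stimulation; plate controls were LPI-stimulated DMSO wells for no effect and DMSO wells without LPI for full effect.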 The note with it: U2OS GPR55 beta-arrestin-GFP translocation imaging, LPI antagonism; at 10 µM; stronger effect = higher value. (In general: Arrestin recruitment assays detect the binding of arrestin to an activated receptor.)
For `COc1cc(-c2nn3c(-c4ccccc4)nnc3s2)cc(OC)c1OC`, the inhibition was -5.2% (inactive). As to `CC(C)CC(=O)NNC(=O)c1ccc(Cl)cc1`, the inhibition was 4.3% (inactive).

Regarding `COCCn1nnnc1CN1C2CCCC1CC(NC(C)=O)C2` (stereo unspecified), the inhibition is 0.2% (inactive).

In the case of `CCCCN(C(=O)CCCc1nc2ccccc2c(=O)[nH]1)c1c(N)n(CCCC)c(=O)[nH]c1=O`, the inhibition was 21.5% (inactive).

With `COc1ccc(C(=S)N2CCOCC2)cc1OC(=O)c1ccc([N+](=O)[O-])cc1[N+](=O)[O-]`, the inhibition was 6.8% (inactive). For the molecule `CCN(CC)c1ccc(NC(=O)Cn2c(C(C)NC(=O)c3ccc(C)cc3)nc3ccccc32)cc1` (stereo unspecified), the inhibition is 1.1% (inactive). The value for `CCOC(=O)c1c(NC(=O)c2ccnn2C)sc(C)c1C` was 1.1% (inactive); that for `COc1ccccc1OCC(=O)N1CCN(C(=O)COc2ccccc2OC)CC1` was 2.2% (inactive); that for `O=c1[nH]c(Cc2ccccc2)nc2scc(-c3ccccc3)c12` was -0.4% (inactive). The value for `Cc1cc(C)c(C2C(C#N)=C(N)Oc3n[nH]c(C)c32)cc1CN1CCCC1` (stereo unspecified) was 7.5% (inactive).

In the case of `CC1CCN(C(=O)c2ccc([N+](=O)[O-])o2)CC1`, the inhibition is 5.5% (inactive). Next, `Cc1cccc(Nc2nc(NCc3ccco3)c3ccccc3n2)c1`: -2.1% (inactive); `Cc1ccccc1C(=O)NC(=S)NCCC1=CCCCC1`: 1% (inactive); `Clc1ccccc1C(c1ccccc1)(c1ccccc1)n1ccnc1`: 98.7% (active).

Take `CN1CC2(C)CN(C(c3ccccc3)c3ccccc3)CC(C)(C1)C2O` (stereo unspecified): the inhibition was 5.6% (inactive). The value for `COc1ccc(C2=NN(c3ccccc3)C(=O)/C2=C\c2ccc(O)c(OC)c2)cc1` was -6.3% (inactive); that for `O=c1[nH]c(=S)[nH]c2sc3c(c12)CCCCCC3` was -0.5% (inactive); that for `O=C(N1CCCC1)C(F)(F)Oc1ccc(F)cc1` was 10.6% (inactive). On to `CC(NC(=O)CCCCCNC(=O)N1CCn2c1nc1ccccc12)c1ccccc1` (stereo unspecified), for which the inhibition was 2.2% (inactive). The value for `C#CCNC(=O)C1=C[C@@H](c2csc3ccccc23)[C@H](CCCO)[C@@H](OCC)O1` was 14.1% (inactive); that for `C/C(=N\Nc1ccc(Cl)c(C(=O)O)c1)c1cccc2ccccc12` was -3.2% (inactive).

Regarding `CCOC(=O)c1c(N)sc(C(O)(C(F)(F)F)C(F)(F)F)c1-c1ccc(Cl)cc1`, the inhibition is 5.7% (inactive).

Regarding `CCCCS(=O)(=O)Nc1ccc(Cc2ccncc2)cc1`, the inhibition is 14.3% (inactive). Next, `O=C(O)c1cccc(N2C(=O)/C(=C/c3ccc([N+](=O)[O-])cc3)C=C2c2ccccc2)c1`: -16.1% (inactive); `COc1cccc(NC(=O)C(=O)N/N=C/c2ccc3c(c2)OCO3)c1`: 14.8% (inactive); `COc1ccc(-c2cn[nH]c2-c2ccc(OCC(=O)NN)cc2O)cc1`: -13.4% (inactive).
